Columns and labels:
[1] = target: Tyrosine-protein kinase Fyn (Homo sapiens) (UniProt P06241); settings: at 1 µM
[2] = target: Tyrosine-protein kinase HCK (Homo sapiens) (UniProt P08631); settings: at 0.1 µM
[3] = target: Tyrosine-protein kinase HCK (Homo sapiens) (UniProt P08631); settings: at 1 µM
[4] = target: Insulin-like growth factor 1 receptor (Homo sapiens) (UniProt P08069); settings: at 0.1 µM
[5] = target: Insulin-like growth factor 1 receptor (Homo sapiens) (UniProt P08069); settings: at 1 µM
[6] = target: Insulin receptor (Homo sapiens) (UniProt P06213); settings: at 0.1 µM
Insulin receptor (Homo sapiens), sequence (P06213 28-758 limits assumed): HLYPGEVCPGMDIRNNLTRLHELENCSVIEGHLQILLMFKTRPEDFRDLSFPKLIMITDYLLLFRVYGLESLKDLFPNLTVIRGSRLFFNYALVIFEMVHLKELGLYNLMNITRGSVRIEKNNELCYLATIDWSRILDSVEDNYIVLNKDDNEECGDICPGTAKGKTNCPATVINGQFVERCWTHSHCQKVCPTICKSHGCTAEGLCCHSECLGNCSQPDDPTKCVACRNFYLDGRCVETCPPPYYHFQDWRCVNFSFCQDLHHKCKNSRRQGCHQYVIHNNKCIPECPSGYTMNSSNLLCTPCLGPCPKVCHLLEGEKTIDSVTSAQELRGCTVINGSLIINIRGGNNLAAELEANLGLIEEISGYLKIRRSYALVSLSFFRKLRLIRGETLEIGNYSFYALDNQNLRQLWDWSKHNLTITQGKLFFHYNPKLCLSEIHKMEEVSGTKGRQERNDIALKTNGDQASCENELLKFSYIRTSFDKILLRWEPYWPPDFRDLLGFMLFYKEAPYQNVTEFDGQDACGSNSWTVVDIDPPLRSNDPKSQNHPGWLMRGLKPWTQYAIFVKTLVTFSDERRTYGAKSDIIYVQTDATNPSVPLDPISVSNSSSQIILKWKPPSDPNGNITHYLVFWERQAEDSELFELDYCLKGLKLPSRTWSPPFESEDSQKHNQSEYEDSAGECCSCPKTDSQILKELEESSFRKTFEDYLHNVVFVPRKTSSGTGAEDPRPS
Insulin receptor (Homo sapiens), sequence (P06213 763-1382 limits assumed): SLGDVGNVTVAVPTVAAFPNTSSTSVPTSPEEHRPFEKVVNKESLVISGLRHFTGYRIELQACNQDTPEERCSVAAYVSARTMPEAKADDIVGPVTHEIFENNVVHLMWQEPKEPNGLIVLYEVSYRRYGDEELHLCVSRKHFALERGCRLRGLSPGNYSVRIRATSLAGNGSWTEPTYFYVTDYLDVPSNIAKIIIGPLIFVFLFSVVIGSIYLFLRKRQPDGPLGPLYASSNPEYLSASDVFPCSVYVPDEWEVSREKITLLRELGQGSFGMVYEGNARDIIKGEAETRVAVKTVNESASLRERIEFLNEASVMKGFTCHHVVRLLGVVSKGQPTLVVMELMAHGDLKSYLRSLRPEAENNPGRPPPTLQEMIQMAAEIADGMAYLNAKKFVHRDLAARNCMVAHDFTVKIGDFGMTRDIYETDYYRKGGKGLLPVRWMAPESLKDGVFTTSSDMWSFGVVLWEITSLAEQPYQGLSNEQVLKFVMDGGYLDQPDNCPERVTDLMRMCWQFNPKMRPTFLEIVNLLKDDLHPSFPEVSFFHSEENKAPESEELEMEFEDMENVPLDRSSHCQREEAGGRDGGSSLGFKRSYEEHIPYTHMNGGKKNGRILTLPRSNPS

[7] = target: Insulin receptor (Homo sapiens) (UniProt P06213); settings: at 1 µM
[8] = target: Insulin receptor-related protein (Homo sapiens) (UniProt P14616); settings: at 0.1 µM
Insulin receptor-related protein (Homo sapiens), sequence (P14616 27-742 limits assumed): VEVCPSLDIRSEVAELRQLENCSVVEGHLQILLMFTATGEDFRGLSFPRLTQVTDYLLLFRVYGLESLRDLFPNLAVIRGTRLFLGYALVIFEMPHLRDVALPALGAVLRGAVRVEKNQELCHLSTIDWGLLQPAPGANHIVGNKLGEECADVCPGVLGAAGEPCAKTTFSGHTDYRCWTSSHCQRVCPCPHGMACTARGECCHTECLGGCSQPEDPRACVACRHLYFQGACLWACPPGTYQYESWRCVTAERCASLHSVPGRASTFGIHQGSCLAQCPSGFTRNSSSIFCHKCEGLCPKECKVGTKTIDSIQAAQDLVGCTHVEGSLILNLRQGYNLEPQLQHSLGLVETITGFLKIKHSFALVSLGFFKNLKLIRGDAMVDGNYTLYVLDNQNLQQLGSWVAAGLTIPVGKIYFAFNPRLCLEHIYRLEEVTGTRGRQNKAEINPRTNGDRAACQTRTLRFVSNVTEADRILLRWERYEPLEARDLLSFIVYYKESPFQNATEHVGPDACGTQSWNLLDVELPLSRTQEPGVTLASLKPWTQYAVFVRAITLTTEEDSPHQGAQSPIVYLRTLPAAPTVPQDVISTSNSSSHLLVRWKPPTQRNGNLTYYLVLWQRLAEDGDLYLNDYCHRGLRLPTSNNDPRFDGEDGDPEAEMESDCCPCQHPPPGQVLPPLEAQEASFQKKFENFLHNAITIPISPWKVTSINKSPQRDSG
Insulin receptor-related protein (Homo sapiens), sequence (P14616 747-1297 limits assumed): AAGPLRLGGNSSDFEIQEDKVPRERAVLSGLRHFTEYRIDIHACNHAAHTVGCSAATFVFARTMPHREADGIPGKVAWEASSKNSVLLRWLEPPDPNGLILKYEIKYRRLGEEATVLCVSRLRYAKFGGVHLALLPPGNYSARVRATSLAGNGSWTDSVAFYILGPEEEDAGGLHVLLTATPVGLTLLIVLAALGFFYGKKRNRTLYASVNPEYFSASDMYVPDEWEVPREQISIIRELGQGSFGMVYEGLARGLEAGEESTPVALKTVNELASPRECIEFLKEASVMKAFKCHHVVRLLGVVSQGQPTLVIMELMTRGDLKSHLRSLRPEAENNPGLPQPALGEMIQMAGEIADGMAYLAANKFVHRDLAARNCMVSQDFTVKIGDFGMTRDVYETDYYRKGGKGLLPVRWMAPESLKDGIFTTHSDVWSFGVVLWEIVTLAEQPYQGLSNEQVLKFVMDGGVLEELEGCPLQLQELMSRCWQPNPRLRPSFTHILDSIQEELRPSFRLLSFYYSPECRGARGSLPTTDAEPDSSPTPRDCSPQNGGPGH

[9] = target: Insulin receptor-related protein (Homo sapiens) (UniProt P14616); settings: at 1 µM
[10] = target: T1, Tyrosine-protein kinase ITK/TSK (Homo sapiens) (UniProt Q08881); settings: at 0.1 µM
T1 sequence (whole entry): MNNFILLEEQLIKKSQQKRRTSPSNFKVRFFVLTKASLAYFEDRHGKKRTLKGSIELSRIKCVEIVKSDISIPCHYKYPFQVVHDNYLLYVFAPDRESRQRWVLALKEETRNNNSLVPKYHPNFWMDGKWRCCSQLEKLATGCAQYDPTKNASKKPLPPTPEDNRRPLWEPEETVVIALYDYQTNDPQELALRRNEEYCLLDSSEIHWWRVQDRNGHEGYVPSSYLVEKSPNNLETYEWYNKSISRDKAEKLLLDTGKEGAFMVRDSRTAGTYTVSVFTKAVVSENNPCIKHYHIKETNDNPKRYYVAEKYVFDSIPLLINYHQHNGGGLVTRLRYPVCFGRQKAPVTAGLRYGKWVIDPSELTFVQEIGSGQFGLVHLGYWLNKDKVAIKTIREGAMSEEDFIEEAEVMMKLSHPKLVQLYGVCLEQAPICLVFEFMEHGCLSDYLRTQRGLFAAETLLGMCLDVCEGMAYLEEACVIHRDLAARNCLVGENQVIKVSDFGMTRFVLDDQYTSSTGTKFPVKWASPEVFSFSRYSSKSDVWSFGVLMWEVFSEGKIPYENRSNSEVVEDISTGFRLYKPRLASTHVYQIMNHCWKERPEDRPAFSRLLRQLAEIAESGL

[11] = target: T1, Tyrosine-protein kinase ITK/TSK (Homo sapiens); settings: at 1 µM
[12] = target: Tyrosine-protein kinase JAK1 (Homo sapiens) (UniProt P23458); settings: at 0.1 µM
[13] = target: Tyrosine-protein kinase JAK1 (Homo sapiens) (UniProt P23458); settings: at 1 µM
[14] = target: Tyrosine-protein kinase JAK2 (Homo sapiens) (UniProt O60674); settings: at 0.1 µM
[15] = target: Tyrosine-protein kinase JAK2 (Homo sapiens) (UniProt O60674); settings: at 1 µM
[16] = target: T2, Tyrosine-protein kinase JAK3 (Homo sapiens) (UniProt P52333); settings: at 0.1 µM
T2 sequence (whole entry): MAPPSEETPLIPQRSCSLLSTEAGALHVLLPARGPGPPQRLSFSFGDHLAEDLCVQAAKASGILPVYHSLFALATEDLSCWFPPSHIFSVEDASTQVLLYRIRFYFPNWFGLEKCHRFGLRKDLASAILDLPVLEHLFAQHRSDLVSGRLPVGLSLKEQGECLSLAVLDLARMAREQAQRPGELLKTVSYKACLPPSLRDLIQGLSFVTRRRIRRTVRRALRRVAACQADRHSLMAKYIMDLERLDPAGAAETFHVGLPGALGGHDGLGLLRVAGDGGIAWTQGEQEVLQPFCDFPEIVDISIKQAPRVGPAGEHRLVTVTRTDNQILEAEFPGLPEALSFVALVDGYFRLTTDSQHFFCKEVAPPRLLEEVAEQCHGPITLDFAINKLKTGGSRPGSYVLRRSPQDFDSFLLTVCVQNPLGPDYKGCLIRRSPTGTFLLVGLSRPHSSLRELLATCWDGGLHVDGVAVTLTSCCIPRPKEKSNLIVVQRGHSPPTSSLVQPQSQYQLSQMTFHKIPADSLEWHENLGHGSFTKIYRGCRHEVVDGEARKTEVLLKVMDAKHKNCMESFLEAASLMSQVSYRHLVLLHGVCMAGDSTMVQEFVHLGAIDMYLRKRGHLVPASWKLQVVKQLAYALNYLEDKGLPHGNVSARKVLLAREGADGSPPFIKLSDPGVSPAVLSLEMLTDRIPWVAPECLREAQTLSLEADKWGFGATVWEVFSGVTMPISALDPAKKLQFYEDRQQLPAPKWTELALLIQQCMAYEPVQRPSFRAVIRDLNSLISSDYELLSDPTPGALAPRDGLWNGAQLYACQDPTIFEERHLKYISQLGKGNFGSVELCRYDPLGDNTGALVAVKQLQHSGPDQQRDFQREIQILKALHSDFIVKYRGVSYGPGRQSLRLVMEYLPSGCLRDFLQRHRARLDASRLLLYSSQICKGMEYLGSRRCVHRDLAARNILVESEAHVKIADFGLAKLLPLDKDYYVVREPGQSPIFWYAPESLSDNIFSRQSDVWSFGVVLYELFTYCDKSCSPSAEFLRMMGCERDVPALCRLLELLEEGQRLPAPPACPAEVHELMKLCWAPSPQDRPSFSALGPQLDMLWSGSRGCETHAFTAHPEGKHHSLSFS

[17] = target: T2, Tyrosine-protein kinase JAK3 (Homo sapiens); settings: at 1 µM
[18] = target: Vascular endothelial growth factor receptor 2 (Homo sapiens) (UniProt P35968); settings: at 0.1 µM
[19] = target: Vascular endothelial growth factor receptor 2 (Homo sapiens) (UniProt P35968); settings: at 1 µM
[20] = target: Mast/stem cell growth factor receptor Kit (Homo sapiens) (UniProt P10721); settings: at 0.1 µM;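 note: values are mean inhibition of KIT, from the GSK PKIS dataset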
Mast/stem cell growth factor receptor Kit (Homo sapiens), sequence (P10721 whole entry): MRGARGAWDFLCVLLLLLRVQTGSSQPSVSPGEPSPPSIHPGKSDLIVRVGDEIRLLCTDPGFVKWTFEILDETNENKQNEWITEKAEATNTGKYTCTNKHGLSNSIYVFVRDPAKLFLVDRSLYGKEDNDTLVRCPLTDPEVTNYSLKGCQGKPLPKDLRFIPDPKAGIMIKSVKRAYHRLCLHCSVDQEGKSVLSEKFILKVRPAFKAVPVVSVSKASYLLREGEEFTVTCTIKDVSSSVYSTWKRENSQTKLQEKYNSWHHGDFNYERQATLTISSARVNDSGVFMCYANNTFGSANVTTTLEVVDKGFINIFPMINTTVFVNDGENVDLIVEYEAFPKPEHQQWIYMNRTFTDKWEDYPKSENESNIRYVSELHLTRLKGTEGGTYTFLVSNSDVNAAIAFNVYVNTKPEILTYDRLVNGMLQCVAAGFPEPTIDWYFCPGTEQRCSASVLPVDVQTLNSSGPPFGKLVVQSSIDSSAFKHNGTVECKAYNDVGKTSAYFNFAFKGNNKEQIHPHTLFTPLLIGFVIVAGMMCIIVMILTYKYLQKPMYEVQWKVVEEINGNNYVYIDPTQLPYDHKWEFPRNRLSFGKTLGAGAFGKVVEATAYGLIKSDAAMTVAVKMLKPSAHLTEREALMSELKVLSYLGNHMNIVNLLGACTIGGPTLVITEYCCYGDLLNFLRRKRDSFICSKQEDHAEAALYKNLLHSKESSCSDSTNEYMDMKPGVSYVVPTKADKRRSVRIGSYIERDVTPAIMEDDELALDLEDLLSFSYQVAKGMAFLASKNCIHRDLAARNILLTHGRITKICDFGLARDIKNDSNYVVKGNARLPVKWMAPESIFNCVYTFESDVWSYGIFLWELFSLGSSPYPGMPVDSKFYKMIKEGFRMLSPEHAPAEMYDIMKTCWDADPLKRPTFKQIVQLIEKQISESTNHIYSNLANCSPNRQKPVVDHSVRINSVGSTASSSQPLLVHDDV

Tyrosine-protein kinase HCK (Homo sapiens), sequence (P08631 2-526 limits assumed): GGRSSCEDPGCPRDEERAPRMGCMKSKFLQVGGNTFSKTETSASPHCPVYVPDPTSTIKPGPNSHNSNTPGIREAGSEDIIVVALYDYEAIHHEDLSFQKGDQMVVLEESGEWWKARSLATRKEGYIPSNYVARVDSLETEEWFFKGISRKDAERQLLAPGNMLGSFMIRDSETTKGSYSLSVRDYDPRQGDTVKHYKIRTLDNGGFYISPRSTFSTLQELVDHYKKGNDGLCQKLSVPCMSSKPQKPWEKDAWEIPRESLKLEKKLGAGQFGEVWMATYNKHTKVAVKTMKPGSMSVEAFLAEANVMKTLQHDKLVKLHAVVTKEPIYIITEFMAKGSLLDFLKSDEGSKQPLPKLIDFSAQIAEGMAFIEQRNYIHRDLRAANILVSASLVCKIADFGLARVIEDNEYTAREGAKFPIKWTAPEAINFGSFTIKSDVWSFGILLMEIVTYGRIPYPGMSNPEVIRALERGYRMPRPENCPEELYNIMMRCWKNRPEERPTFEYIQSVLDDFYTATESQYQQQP
Tyrosine-protein kinase Fyn (Homo sapiens), sequence (P06241 2-537 limits assumed): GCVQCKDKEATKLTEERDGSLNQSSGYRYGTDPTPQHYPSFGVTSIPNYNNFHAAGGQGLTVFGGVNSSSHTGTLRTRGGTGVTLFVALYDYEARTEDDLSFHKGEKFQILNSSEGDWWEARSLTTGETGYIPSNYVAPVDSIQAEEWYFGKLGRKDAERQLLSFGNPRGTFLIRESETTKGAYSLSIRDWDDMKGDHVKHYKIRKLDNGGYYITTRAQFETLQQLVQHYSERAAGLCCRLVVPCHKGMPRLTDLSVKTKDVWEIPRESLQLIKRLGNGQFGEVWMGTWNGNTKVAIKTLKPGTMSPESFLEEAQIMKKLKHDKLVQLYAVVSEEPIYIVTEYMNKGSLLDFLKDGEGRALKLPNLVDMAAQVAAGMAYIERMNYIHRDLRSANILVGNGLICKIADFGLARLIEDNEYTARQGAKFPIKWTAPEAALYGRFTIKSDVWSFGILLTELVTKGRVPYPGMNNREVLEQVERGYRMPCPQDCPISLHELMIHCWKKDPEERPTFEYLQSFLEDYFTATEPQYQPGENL

SMILES	inhibition [1] [%]	inhibition [2] [%]	inhibition [3] [%]	inhibition [4] [%]	inhibition [5] [%]	inhibition [6] [%]	inhibition [7] [%]	inhibition [8] [%]	inhibition [9] [%]	inhibition [10] [%]	inhibition [11] [%]	inhibition [12] [%]	inhibition [13] [%]	inhibition [14] [%]	inhibition [15] [%]	inhibition [16] [%]	inhibition [17] [%]	inhibition [18] [%]	inhibition [19] [%]	inhibition [20] [%]
CCCN1CCCC(c2ccc(Nc3nc(Nc4cc(F)ccc4C(N)=O)c4cc[nH]c4n3)c(OC)c2)C1 (centres undefined)	16.1	7.06	11.9	93	94.8	98.9	96.2	93.7	97	2.35	6	-0.47	-0.81	1.82	2.51	-1.48	-3.27	7.45	16.6	8.98
O=C1Nc2ccc(-c3cccnc3)cc2C1=Cc1cc(Br)c(O)c(Br)c1	10.5	3.63	11.1	3.8	4.14	3.63	0.1	4.28	2.51	1.58	2.67	2.38	1.97	1.07	3.68	-1.1	15.8	4.5	10.1	3.48
Nc1nccc(C#Cc2cncnc2Nc2ccc(OCc3cccc(F)c3)c(Cl)c2)n1	2.19	5.32	10.2	3.97	4.12	3.13	4.44	8.14	1.12	1.89	3.09	2.03	2.27	1.73	1.57	0.41	4.42	6.4	10.6	3.65
FC(F)(F)c1ccc(-c2nn3ncccc3c2-c2ccnc(Nc3ccc4c(c3)OCCO4)n2)cc1	21.2	0.59	15.1	-3.01	-2.92	0.23	0.63	-0.78	0.97	5.77	4.7	7.49	24.3	-0.67	-0.89	6.03	4.36	-0.31	9.68	6.76
COc1cc(Nc2nccc(-c3cnn4ncccc34)n2)cc(OC)c1	40.3	5.71	32.8	13.8	65.4	12.3	70	3.56	22.1	0.74	11.8	4.49	22.9	1.89	36.4	7.71	60.5	14.8	63.8	96.2
CN(C)CCCn1c(-c2nonc2N)nc2cnccc21	1.87	5.43	6.49	10.2	9.74	7.05	4.75	2.59	4.16	1.43	0.92	4.69	6.17	1.25	0.79	-1.68	-0.27	4.41	8.24	2.22
C[C@@H](Oc1cc(-n2cnc3ccc(OC[C@@H](O)CO)cc32)sc1C(N)=O)c1ccccc1Cl	5.15	-0.15	6.39	-1.52	-0.34	0.87	0.26	-2.17	-2.11	0.28	0.81	-2.88	0.21	-0.63	0.06	-0.17	19.7	1.39	22.2	-0.46
COc1cc2ncnc(Nc3ccc4c(cnn4Cc4ccccc4)c3)c2cc1OC	35.7	11.4	48.5	-1.14	-0.72	2.75	3.75	0.39	2.09	0.88	1.9	4.18	2.43	1.01	1.11	-1.67	1.82	6.63	47.6	2.37
Cc1ccc2c(-c3ccnc(Nc4ccc5c(c4)OCCO5)n3)c(-c3ccc(C(F)(F)F)cc3)nn2n1	5.39	1.01	2.01	-4.21	0.39	-0.36	1.45	1.35	0.34	-1.23	1.1	1.09	1.09	0.16	-1.16	-2.23	1.23	-0.67	2.81	-0.52
Cc1cc(Cl)cc2c1NC(=O)C2=NNc1ccc(S(N)(=O)=O)cc1	3.01	2.49	4.3	2.32	0.19	2.78	4.18	-0.92	1.47	1.14	1.14	2.03	12.7	-0.3	0.42	-0.31	0.84	1.84	4.19	
Cc1ccc(C(=O)NC2CC2)cc1-c1ccc2[nH]ncc2c1	0.93	-3.84	-2.13	29.6	-5.48	0.44	-2.94	-3.94	-4.42	-2.18	-0.97	-3.33	-8.73	-1.66	-1.51	1.08	2.55	-3.15	3.28	-5.04
[O-][S+]1CCN(Cc2ccc(-c3ccc4ncnc(Nc5ccc(OCc6ccccc6)c(Cl)c5)c4c3)o2)CC1	4.61	2.6	3.96	14.4	10.7	2	3.55	-1.65	0.75	0.08	1.13	1.27	2.62	0.66	-0.25	-1.01	-0.24	0.96	4	1.98
COc1ccc2ncnc(Nc3ccc(OCc4ccccc4)cc3)c2c1	10.2	2.78	8.33	0.69	0.08	0.98	3.05	1.39	2.07	0.5	1.7	1.35	3.3	1.02	0.06	0.27	0.67	1.51	3	3.24
